Bioassay records (PubChem)
An excerpt weighted towards active compounds, which were near 1.2% of everything screened.
BJeLR lethal: kills HRASV12-expressing BJeLR cells | BJeLR (HRASV12) viability, CellTiter-Glo ATP luminescence, 48 h | inhibition, % (concentration not given with the values) | actives 0.17% (n = 300,000) | AID 1554; in the data active = inhibition above about 50%
Sa RN4220 lethal: S. aureus RN4220 growth inhibition; OD600, 16 h; inhibition, % (concentration not given with the values); actives 0.33% (n = 330,000); AID 1259311; in the data active = inhibition above about 85%
SSB-PriA inh: K. pneumoniae PriA-SSBct interaction inhibition. AlphaScreen SSBct-PriA binding, biotinylated peptide. inhibition, % at 33 µM. actives 0.6% (n = 430,000). AID 1272365; in the data active = inhibition mostly above about 37%, no sharp cut-off; inactive = mostly below about 20%
MazF activator: MazEF (E. coli) toxin RNase activation; AID 504720; activation, % at 20 µM; FAM/BHQ RNA-DNA oligo cleavage fluorescence, 5 h; actives 0.32% (n = 350,000); in the data active = activation above about 50%
Target sequence (P0AE70 whole entry, looked up): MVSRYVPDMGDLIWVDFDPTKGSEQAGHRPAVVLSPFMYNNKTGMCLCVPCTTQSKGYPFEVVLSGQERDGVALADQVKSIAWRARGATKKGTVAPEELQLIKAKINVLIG
Sa ugtP lethal: kills S. aureus RN4220 lacking UgtP; S. aureus RN4220 ugtP deletion, OD600 growth, 16 h; growth inhibition, % (concentration not given with the values); actives 0.54% (n = 330,000); in the data active = growth inhibition above about 68%
Numbers stand for hits; - = inactive; . = no result shown; + = active, no number; ! = not active in a repeat.

SMILES | BJeLR lethal | Sa RN4220 lethal | SSB-PriA inh | MazF activator | Sa ugtP lethal
O=C(CC1C(=O)NCCN1Cc1ccoc1)NCCc1ccc(Cl)cc1 (stereo unspecified) | - | - | - | - | -
Cc1ccc(C(=O)ONc2ccc(N=O)cc2)cc1 | - | - | - | - | 100.0
CC(C)(C)c1cc(C(=O)NN=Cc2ccc([N+](=O)[O-])s2)n[nH]1 | . | 100.6 | . | . | 100.9
COc1ccccc1NC(CC(=O)c1ccccc1)C(=O)OCC(=O)c1ccc(C)cc1 (stereo unspecified) | - | - | - | - | 83.6
O=[N+]([O-])c1cc(C(F)(F)F)ccc1NCC1CCCO1 (stereo unspecified) | - | - | - | 92.3 | -
O=C1C(=O)c2c(C(=O)c3ccccc3)coc2-c2ccccc21 | - | 94 | - | - | 86
Cn1c(=O)c(C(=O)NNC(=O)c2cccc(Cl)c2)c(O)c2ccccc21 | - | 100.4 | - | - | 100.2
COc1ccc(SC(CCN2CCC(C)CCC2=O)c2ccccc2)cc1 (stereo unspecified) | . | - | . | . | -
Cn1nnnc1N=N/C(=N/Nc1ccccc1)c1ccccc1 | 66.1 | . | . | - | .
CN(N)c1nc(C(F)(F)F)nc2ccccc12 | - | - | - | - | -
Brc1ccc2ccc3cccnc3c2n1 | . | . | - | . | .
CCN(CC)CCn1c2ccccc2c(=O)c2c(O)ccc(O)c21 | . | . | 54 | - | .
CC1=CC2C(C3C=CC2(C)C(=O)C3(C)O)C(C)(O)C1=O (stereo unspecified) | . | - | - | - | -
CS(=O)(=O)N1N=C(c2ccccc2)CC1c1ccc2c(c1)OCO2 (stereo unspecified) | - | - | - | 236 | -
CC(=O)Nc1cc(S(=O)(=O)Nc2ccc(C)cc2)c(C)cc1C | - | - | - | - | -
CCn1c(O)c(/C=N/N=C/c2ccccc2)c2ccc(C3=NNC(=O)CC3)cc21 | - | . | . | 747.1 | .
COc1cccc(Nc2c([N+](=O)[O-])cncc2[N+](=O)[O-])c1 | - | - | - | - | -
COc1ccc(/C=C/C(=O)NCC2COc3ccccc3O2)c(OC)c1 (stereo unspecified) | - | - | - | - | 98.7
O=C(O)c1ccc(O)cn1 | . | . | - | . | .
CC(C)(C)N=C1NN=C(c2cc3ccccc3o2)CS1 | - | - | 42 | - | -
Cc1cc(C)n2nc(C(=O)OCC(=O)Nc3ccc(Cl)cc3)nc2n1 | . | . | . | - | .
COc1cccc2c(=O)n(CC(=O)Nc3ccc(F)cc3)ccc12 | - | - | 104.2 | - | -
O=C(CNC1CCCCC1)Nc1ccc([N+](=O)[O-])cc1C(=O)Nc1ccccc1F | - | - | - | - | -
CCN(CC)c1ccc2cc(C(=O)Nc3ccccn3)c(=O)oc2c1 | - | - | - | + | -
O=C(CCN1C(=O)/C(=C/c2ccccc2)SC1=S)NCCCN1CCOCC1 | - | - | - | - | -
SMILES | BJeLR lethal | Sa RN4220 lethal | SSB-PriA inh | MazF activator | Sa ugtP lethal
Clc1ccc(NNc2ccnc3cc(Cl)ccc23)cc1 | - | - | 76.2 | - | -
O=[N+]([O-])c1ccc(O)c(CSc2nnnn2-c2ccccc2)c1 | - | - | 99.0 | - | -
C=CCNC(=O)/C=C/c1cccs1 | - | . | - | - | .
O=C(NCc1ccco1)c1cc(-c2cccs2)nc2ccccc12 | - | - | - | + | -
CC1c2cccc(O)c2C(=O)C2C(=O)C3(O)C(=O)C(C(N)=O)C(=O)C(N(C)C)C3C(O)C21 (stereo unspecified) | . | 93 | . | . | 99
FC(F)(F)c1ccc(Cl)c(NC(=S)N/N=C/c2ccccc2C(F)(F)F)c1 | - | . | . | - | .
O=C(CSCC(=O)Nc1ccccc1)NN=Cc1c(O)ccc2ccccc12 | . | - | - | . | -
CN(C)CCSc1nc(-c2ccccc2)nc2c1CCCC2 | - | - | - | - | -
COc1ccccc1/C=C/CN1CCC(n2nccc2NC(=O)CCc2ccccc2)CC1 | - | - | 102 | - | -
O=C(N/N=C/c1ccccc1C(F)(F)F)c1ccc2nc[nH]c2c1 | - | . | . | - | .
COc1ccc(-c2cc(=Nc3ccc(C)cc3)c3ccccc3o2)cc1 | - | - | - | - | -
Nc1c(C(=O)NC2CCCC2)sc2nc(-c3cccs3)ccc12 | - | - | - | 52 | -
CCN(CC)c1ccc(C=NNc2ccccc2)c(O)c1 | . | - | - | . | -
O=C(C1=NN[C@@H]2C(=O)N(c3cccc(F)c3)C(=O)[C@H]12)c1ccc2ccccc2n1 | - | . | - | 72.9 | .
O=C(NC(Nc1ncc(S(=O)(=O)c2ccc([N+](=O)[O-])cc2)s1)(C(F)(F)F)C(F)(F)F)c1ccc(Cl)cc1 | 70.3 | . | - | - | .
COc1ccc(C(=O)OCC(=O)NCCCc2ccccc2)cc1[N+](=O)[O-] | - | - | - | - | -
Cn1cnc(S(=O)(=O)NC[C@@](C)(O)CCc2ccccc2)c1 | . | . | - | . | .
N#Cc1c(N)sc(=S)c2c1CCCC2 | - | - | 64.9 | - | -
COCc1nnc(NC(=O)C2CCN(C(=O)c3ccco3)CC2)s1 | - | - | - | - | -
CCCCCCCN1C2=NCCCN2c2ccccc21 | - | - | - | 925.7 | -
Clc1ccc(-c2noc(-c3ccc(CSc4ccccc4)o3)n2)cc1 | . | . | 81 | . | .
O=C(CCN1C(=O)/C(=C\c2cccc(Br)c2)SC1=S)NCCCN1CCOCC1 | 84.9 | - | - | - | -
CCCCCCCC[n+]1cccc(C(=O)N(CC)CC)c1 | - | - | - | - | -
Cc1cccc(OCC(=O)Nc2cc(-c3cccs3)nn2-c2nc(C)c(C)c(=O)[nH]2)c1 | . | . | - | . | .
O=C(O)c1cc(Cl)ccn1 | . | . | 68 | . | .
SMILES | BJeLR lethal | Sa RN4220 lethal | SSB-PriA inh | MazF activator | Sa ugtP lethal
Nc1nnnn1CC(=O)NN=Cc1cc([N+](=O)[O-])ccc1O | . | 93 | - | . | -
CCN1CCCc2cc(CN(CCN3CCOCC3)C(=S)Nc3cccc(Cl)c3)ccc21 | - | - | 52 | - | -
Nc1nc2c(s1)CCc1ccccc1-2 | - | - | 56.0! | - | -
CCc1ccc(/C=N/NC(=O)c2cc(-c3ccncc3)nc3ccccc23)s1 | - | . | . | - | .
CCc1nnc(NC(=O)CSc2nc3cc4c(cc3cc2CC)OCCO4)s1 | - | - | - | 81.7 | -
O=C(NNC(=O)c1cccc2ccccc12)c1ccc(Br)cc1 | . | - | - | 66 | -
